The results in this text go back to PubChem BioAssay (NCATS).

Test [1] is described as follows: qHTS Assay for Identifying Gametocytocidal Compounds (AID 743244). Also: potency is read from the fitted curve at half-maximal effect.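 As to max response: % is scaled to controls: 0 for no effect and ±100 for the full control effect; actives lower the fluorescent signal which means gametocytes are killed.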 The following applies: P. falciparum 3D7 stage III-V gametocytes, alamarBlue, 72 h; max response: stronger effect = lower value. Put shortly:
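In this qHTS viability screen, late-stage 3D7 gametocytes are incubated with compound for 72 h, then with alamarBlue for 24 h; reduced resorufin fluorescence marks killing.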
A general note: qHTS replaces the single test concentration by a dilution series.

A short description of test [2]: qHTS assay for measurement of the activity of small molecule inhibitors on Zika virus induced Caspase-3 activity in human iPSC derived neural progenitor cells (hNPCs) (AID 1224857). Also: % of control where 0% means no effect; nearly all actives have a fitted effect of over 65% in size. The method, boiled down:
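In medium with heparin 2 ug/ml and cyclopamine 2 uM, hNPCs (350 cells/well) received compound for one hour and then Zika virus at 2 FFU/cell; caspase activity was measured by Caspase-Glo 3/7 luminescence 6 h post-infection.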

Test [3] is described as follows: qHTS assay for measurement of the activity of small molecule inhibitors on Zika virus induced Caspase-3 activity in human astrocytoma cells (AID 1224859).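 Also: plate controls were ZIKV-infected untreated cells for no effect and uninfected cells for full effect.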 The method, boiled down:
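A cell-based luminescent caspase-3/7 assay used SNB-19 cells infected with ZIKV (2 FFU/cell) for 6 h following 1 h compound pretreatment.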

The nature of test [4]: qHTS assay to identify small molecule inhibitors of chordoma cells - UCH-2 (AID 1259356). Also: potency is read from the fitted curve at half-maximal effect.
The nature of test [5]: qHTS assay to identify small molecule inhibitors of chordoma cells - UCH-1 (AID 1259355). Also: % is scaled to controls: 0 for no effect and ±100 for the full control effect; nearly all actives have a fitted effect of over 55% in size. The method, boiled down:
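Screening used approved and investigational drugs in 15-point titration against 800 seeded cells per well. A fixed combination of auranofin with camptothecin, doxorubicin, rubitecan and topotecan followed compound addition, and growth was scored by CellTiter-Glo after 48hr.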

Test [6] in a line: qHTS profiling for inhibitors of Plasmodium falciparum (3D7) proliferation (AID 743322).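 Also: infected erythrocytes exposed to compound for 72 h before lysis; 100% = DMSO vehicle wells and 0% = 0.29 µM artemisinin.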 To be noted: P. falciparum 3D7 proliferation; at 28.7 µM (top of the series) unless noted. The method, boiled down: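 Parasite DNA was quantified by SYBR Green I fluorescence (ex 485, em 535 nm) after overnight lysis in saponin/Triton buffer at room temperature. Cultures at 0.3% parasitemia and 2.5% hematocrit were first exposed to compound for 72 h at 37 C; signals were normalised to artemisinin (0.29 uM) and vehicle wells.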

The nature of test [7]: qHTS profiling for inhibitors of Plasmodium falciparum (DD2) proliferation (AID 743323; call rule not given here). To be noted: lower = more inhibition; at 28.7 µM (top of the series) unless noted. The method, boiled down:
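SYBR Green fluorescence (ex 485, em 535 nm) of lysed cultures gives parasite DNA content; wells normalized to artemisinin (0.29 uM) and DMSO controls. Infected red cells: 0.3% parasitemia, 2.5% hematocrit, 72 h, 37 C.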

A short description of test [8]: qHTS profiling for inhibitors of Plasmodium falciparum (HB3) proliferation (AID 743324).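 Also: 100% = DMSO vehicle wells and 0% = artemisinin-treated control wells.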 The following applies: Plasmodium falciparum HB3 blood-stage proliferation; at 28.7 µM (top of the series) unless noted. Put shortly:
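SYBR Green fluorescence (485 ex/535 em) of lysed cultures, incubated overnight at room temperature in the dark, quantifies parasite DNA. Infected erythrocytes at 0.3% parasitemia and 2.5% hematocrit were exposed 72 h; values normalized to DMSO and 0.29 uM artemisinin controls.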

Test [9] can be described thus: Identifying Small Molecule Inhibitors of Pancreatic Cancer Stem Cells (A2780, Spheroid) (AID 1259357).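 Also: potency is read from the fitted curve at half-maximal effect; compound exposure lasted 48 h before the ATP luminescence read.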 To be noted: A2780 spheroid viability. The method, boiled down:
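Endpoint: ATP-based luminescence, 48 h drug exposure. Bortezomib at 9.2 uM final as full-kill control; DMSO vehicle as negative control; activity normalized between vehicle and cell-free wells.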

Test [10] can be described thus: Identifying Small Molecule Inhibitors of Pancreatic Cancer Stem Cells (SN12C, Adherent) (AID 1259358).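 Also: potency is read from the fitted curve at half-maximal effect; cell survival measured after 48 h of compound exposure.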 The following applies: viability/growth inhibition. The method, boiled down:
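Monolayer and spheroid cultures are compared. Spheroids form over 14 days in stem cell medium on hydrogel-coated low-attachment plates, then are exposed to compound for 48 h before CellTiter-Glo luminescence.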

The nature of test [11]: Identifying Small Molecule Inhibitors of Pancreatic Cancer Stem Cells (Panc1, Spheroid) (AID 1259359).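 Also: potency is read from the fitted curve at half-maximal effect; compound exposure lasted 48 h before reading.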 The following applies: Panc1 spheroid cancer stem cell viability. The method, boiled down:
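Luminescent ATP readout (CellTiter-Glo) quantifies surviving cells after a 48 h drug incubation. Normalization uses DMSO wells as no inhibition and media-only wells as full inhibition; bortezomib served as positive control.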

Values joined by “and” are separate entries in the source; they are usually repeats but may differ in a detail not shown here. Equal entries are not always repeated. Records with an inconclusive call do not appear. Active and inactive are the calls of the source. Unless noted, calls follow the shape of the dose curve; as a rule, active = well fitted curve in the direction sought with a large enough effect; inconclusive = small, poorly fitted or top-dose-only effect, or another doubt; inactive = no such curve, though single readings can be large; an effect the other way counts as inactive or inconclusive.

As for `C[C@]12C=CC(=O)C=C1[C@@H](F)C[C@@H]1[C@@H]2[C@@H](O)C[C@@]2(C)[C@H]1CC[C@]2(O)C(=O)CO`, the max response in test [1] was -0.315% (inactive) and -15.3% (inactive). Moreover, the compound was called inactive in [2] and in test [3]. For the same compound, the Potency result in test [4] is “inactive”.
As for `CCCC(=O)Nc1ccc(OCC(O)CNC(C)C)c(C(C)=O)c1` (stereo not drawn), in test [1], the max response was 19.2% (inactive). Besides, the call in [2] and in test [3] was inactive. The Potency entry in test [4] is “inactive”.
On to `COC(=O)[C@@H]1CC2=CC(=O)CC[C@]2(C)[C@@]23O[C@@H]2C[C@@]2(C)[C@@H](CC[C@@]24CCC(=O)O4)[C@H]13`, for which the max response in [1] is 1.84% (inactive). Also, the call in [2] and in [3] was inactive. The Potency result in test [4] was “inactive”.
For `O=c1c(-c2ccccc2)c1-c1ccccc1`, in test [1], the Potency is 3.98 µM (active). Moreover, the result in [2] and in test [3] was inactive. For the same compound, the Potency entry in test [4] is “inactive”.
Turning to `Oc1cc(O)c2c(c1)O[C@H](c1ccc(O)c(O)c1)[C@H](O)C2`, the max response in test [1] was 2.48% (inactive). In addition, the outcome in test [2] and in test [3] was inactive. Further, the Potency entry in test [4] is “inactive”.
In the case of `CC(C)(C(=O)c1cccnc1)c1cccnc1`, the max response in [1] is 4.59% (inactive). Besides, the result in test [2] and in test [3] was inactive. Also, in [4], the Potency entry was “inactive”.
In the case of `CCOC(=O)OC(C)OC1=C(C(=O)Nc2ccccn2)N(C)S(=O)(=O)c2ccccc21` (stereo not drawn), the max response in test [1] was -4.24% (inactive). In addition, the outcome in [2] and in test [3] was inactive. For the same compound, the Potency result in test [4] was “inactive”.
In the case of `C=C1C[C@H]2[C@@H]3C=C(C)C4=CC(=O)CC[C@]4(C)[C@H]3CC[C@]2(C)[C@@]1(OC(C)=O)C(C)=O`, in [1], the max response is 18% (inactive). Further, the outcome in test [2] and in test [3] was inactive. Also, the Potency result in [4] was “inactive”.
For the compound `COc1cc(OC)cc(OC)c1`, the max response in test [1] is 0.294% (inactive). For the same compound, the outcome in [2] and in [3] was inactive. In addition, the Potency result in test [4] was “inactive”.
Turning to `COc1ccc(C2C(=O)c3ccccc3C2=O)cc1`, the max response in test [1] is 5.04% (inactive). Besides, the result in test [2] and in test [3] was inactive. Further, in [4], the Potency entry was “inactive”.
For `C[C@H](O)C(=O)Nc1c(I)c(C(=O)NC(CO)CO)c(I)c(C(=O)NC(CO)CO)c1I`, in [1], the max response was 9.34% (inactive). Besides, the call in test [2] and in test [3] was inactive. The Potency entry in test [4] was “inactive”.
Turning to `CCN1CCN(c2cc3c(cc2F)c(=O)c(C(=O)O)cn3C2CC2)CC1`, in test [1], the max response was 1.09% (inactive). For the same compound, the call in [2] and in test [3] was inactive. The Potency entry in test [4] was “inactive”.
For the compound `O=C1OCCN1/N=C/c1ccc([N+](=O)[O-])o1`, the max response in test [1] was 2.02% (inactive). Also, the compound was called inactive in test [2] and in test [3]. In addition, in test [4], the Potency result was “inactive”.
In the case of `CC(=O)OCC(=O)[C@@]1(O)[C@H](C)C[C@H]2[C@@H]3CCC4=CC(=O)C=C[C@]4(C)[C@@]3(F)[C@@H](O)C[C@@]21C`, in [1], the max response was 9.89% (inactive) and -3.15% (inactive). The compound was classed as inactive in test [2] and in test [3]. Besides, the Potency entry in [4] was “inactive”.
With `CCOc1ccc(Cc2nccc3cc(OCC)c(OCC)cc23)cc1OCC`, the max response in [1] is 10.4% (inactive). For the same compound, the compound was classed as inactive in [2] and in test [3]. In test [4], the Potency result is “inactive”.
On to `CC1(C)O[C@@H]2C[C@H]3[C@@H]4CCC5=CC(=O)CC[C@]5(C)[C@@]4(F)[C@@H](O)C[C@]3(C)[C@]2(C(=O)CCl)O1`, for which, in test [1], the Potency was 8.91 µM (active). For the same compound, the call in test [2] and in test [3] was inactive. In test [4], the Potency entry is “inactive”.
`CN1CCC(=C2c3ccccc3Sc3ccccc32)CC1`: in test [1], the Potency was 15.8 µM (active). In addition, the outcome in test [2] and in test [3] was inactive. Moreover, the Potency entry in test [4] was “inactive”.
For `CC(C)COC(=O)c1ccc(N)cc1`, the max response in test [1] was 10.2% (inactive). In addition, the result in [2] and in test [3] was inactive. Further, the Potency entry in test [4] is “inactive”.
Turning to `Cc1c(N(C)CS(=O)(=O)O)c(=O)n(-c2ccccc2)n1C`, the max response in [1] was 18.3% (inactive). The result in test [2] and in test [3] was inactive. The Potency result in [4] is “inactive”.
For `COCc1c(C(C)C)nc(C(C)C)c(/C=C/[C@@H](O)C[C@@H](O)CC(=O)O)c1-c1ccc(F)cc1`, the max response in test [1] is -6.56% (inactive). In addition, the call in test [2] and in test [3] was inactive. Further, in test [4], the Potency result is “inactive”.
`OC[C@H]1O[C@@H](n2cnc3c(=S)nc[nH]c32)[C@H](O)[C@@H]1O`: the max response in [1] was -4.52% (inactive). The outcome in test [2] and in [3] was inactive. The Potency result in test [4] is “inactive”.
In the case of `Cc1ncc(CSSCc2cnc(C)c(O)c2CO)c(CO)c1O`, the max response in [1] was -2.24% (inactive). In addition, the compound was called inactive in test [2] and in test [3]. Besides, the Potency result in test [4] is “inactive”.
With `CCCCC(CC)CN=C(N)NC(N)=NCCCCCCN=C(N)NC(N)=NCC(CC)CCCC` (stereo not drawn), the figures for the Potency in [1] and in test [4] were 6.31 µM (active) and 25.9 µM (active), respectively. Further, the call in test [2] and in test [3] was inactive.
Regarding `C[C@]12CCC(=O)C=C1[C@@H]1C[C@@H]1[C@H]1[C@@H]3[C@@H]4C[C@@H]4[C@@]4(CCC(=O)O4)[C@@]3(C)CC[C@@H]12`, the max response in [1] was 5.27% (inactive). Besides, the compound was called inactive in test [2] and in test [3]. The Potency result in test [4] is “inactive”.
As to `COc1c(C)c2c(c(O)c1C/C=C(\C)CCC(=O)O)C(=O)OC2`, the max response in [1] is 31.6% (inactive). In addition, the compound was classed as inactive in test [2] and in test [3]. Moreover, in test [4], the Potency result is “inactive”.
Consider `N[C@@H](CCC(=O)N[C@@H](CS)C(=O)NCC(=O)O)C(=O)O`, for which the result in [2] was inactive. For the same compound, the Potency entry in [5] and in test [4] was “inactive” in each case.
For the compound `NC[C@H]1O[C@H](O[C@H]2[C@H](O)[C@@H](O[C@H]3O[C@H](CO)[C@@H](O)[C@H](N)[C@H]3O)[C@H](N)C[C@@H]2N)[C@H](N)[C@@H](O)[C@@H]1O`, the max response in [1] was -18.8% (inactive) and 4.69% (inactive). Besides, the call in test [2] and in [3] was inactive.
As for `Cc1onc(-c2c(Cl)cccc2Cl)c1C(=O)N[C@@H]1C(=O)N2[C@@H]1SC(C)(C)[C@@H]2C(=O)O`, in [1], the max response was -15.6% (inactive). The compound was classed as inactive in test [2] and in [3].
As for `Nc1ccn([C@@H]2O[C@H](CO)[C@@H](O)C2(F)F)c(=O)n1`, the max response in test [1] is 15.6% (inactive) and -5% (inactive). Besides, the remaining parasite growth % (stronger effect = lower value) in [6] is -1.17% [at 57.5 µM]. In addition, in test [7], the activity, percent of control came to 1.07% [at 57.5 µM]. This compound also had a remaining proliferation (% of control), lower = more inhibition in test [8] of 0.276% [at 57.5 µM]. Also, the compound was called inactive in test [2] and in test [3]. For the same compound, the Potency in test [9] was 0.481 µM (active); in test [10] it was 0.054 µM (active); in test [11] it was 0.0171 µM (active).
